{
  "source": "paper PMC4552634",
  "about": "“A New Set of Chemical Starting Points with Plasmodium falciparum Transmission-Blocking Potential for Antimalarial Drug Discovery” (PLoS ONE, 2015)",
  "note": "The whole screen tested about 13,000 compounds, of which about 3,200 (25%) showed an effect of 50% or more. Some of the results follow.",
  "data": [
    {"tested_on": "P. falciparum stage V gametocytes", "parameters": "BacTiter-Glo ATP luminescence viability of purified stage V gametocytes in 384-well plates, per cent inhibition versus DMSO", "details": "48 h, 5 µM; inhibitor", "units": {"% Inhibition": "%"}, "values": [
      {"smiles": "CC(CN(C)C)C(=O)Nc1cccc(-c2ccc(-c3nc4ccc(F)cc4[nH]3)cc2)c1", "note": "(stereo not drawn) [TCMDC-137106]", "% Inhibition": -31.14},
      {"smiles": "O=C(c1cccs1)N(Cc1cccc(-c2ccc(CNCCc3ccccc3)cc2)c1)C1CCN(Cc2ccccc2)CC1", "note": "[TCMDC-140566]", "% Inhibition": 66.5},
      {"smiles": "CCCOc1cc(OCCC)cc(-c2ccc(C(=O)Nc3ccc4ccc(C)nc4c3)c(=O)[nH]2)c1", "note": "[TCMDC-141499]", "% Inhibition": 82.34},
      {"smiles": "Cc1ccc(NC(=O)c2ccc3ncccc3c2)cc1OC1CCN(CCC(C)C)CC1", "note": "[TCMDC-133975]", "% Inhibition": 32.86},
      {"smiles": "CC(C)CC(NC(=O)c1cc2ccccc2s1)C(=O)N1CCCCCC1c1ccc(C(C)(C)C)cc1", "note": "(stereo not drawn) [TCMDC-136337]", "% Inhibition": 63.43},
      {"smiles": "O=C(NC1CCC(CCN2Cc3cccc(C(F)(F)F)c3C2)CC1)c1cccc(-c2cccnc2)c1", "note": "(stereo not drawn) [TCMDC-139602]", "% Inhibition": -51.73},
      {"smiles": "CC1(C)OC[C@]2(C)[C@@H](CC[C@]3(C)C4=CC(=O)CCC4CC[C@@H]23)O1", "note": "(stereo partly drawn) [TCMDC-137379]", "% Inhibition": 35.88},
      {"smiles": "O=C(N[C@H](Cc1ccc(Cl)cc1)C(=O)N1CCN(c2ccnc3cc(Cl)ccc23)CC1)[C@H]1Cc2ccccc2CN1", "note": "[TCMDC-141498]", "% Inhibition": 2.012},
      {"smiles": "COc1ccc2ncc(C#N)c(CCN3CCC(NCc4ccc5c(n4)NC(=O)CS5)CC3)c2n1", "note": "[TCMDC-135188]", "% Inhibition": -9.823},
      {"smiles": "COc1nc2c(N3CCN(CCNCc4ccc5c(n4)NC(=O)CO5)CC3)ccnc2cc1F", "note": "[TCMDC-135208]", "% Inhibition": -25.48},
      {"smiles": "CN(CCO)Cc1cccc(-c2ccc(NC(=O)c3cccc(C#N)c3)cc2)c1", "note": "[TCMDC-132671]", "% Inhibition": -45.65},
      {"smiles": "CCNc1cc(C(=O)NC(Cc2ccccc2)C(O)CNC(C)(C)CCCC(C)C)c(F)c(N2CCCS2(=O)=O)c1", "note": "(stereo not drawn) [TCMDC-135210]", "% Inhibition": 12.17},
      {"smiles": "COc1ccc(CCNCCCCCNCCc2ccc(Cl)cc2)cc1OC", "note": "[TCMDC-131269]", "% Inhibition": 103.7},
      {"smiles": "O=C(/C=C/c1ccc(Cl)c(Cl)c1)NCCCCCCN1CCCN(C(=O)Nc2ccc(Cl)c(C(F)(F)F)c2)CC1", "note": "[TCMDC-135935]", "% Inhibition": 84.32},
      {"smiles": "Cc1cc(N2CCCC2)nc(Nc2ccc(NC(=O)COc3ccccc3)cc2)n1", "note": "[TCMDC-124969]", "% Inhibition": -41.99},
      {"smiles": "Fc1ccc2nc(-c3ccc(-c4ccc(CN5CCN(c6cnccn6)CC5)cc4)s3)[nH]c2c1", "note": "[TCMDC-133893]", "% Inhibition": 9.584},
      {"smiles": "Oc1cccc(-c2nc(-c3ccccc3)c(-c3ccc(Oc4ccc(-c5[nH]c(-c6cccc(O)c6)nc5-c5ccccc5)cc4)cc3)[nH]2)c1", "note": "[TCMDC-125666]", "% Inhibition": -19.27},
      {"smiles": "CCn1c(C)c(C)c2cc(C(=O)Nc3ccon3)ccc21", "note": "[TCMDC-124915]", "% Inhibition": 28.52},
      {"smiles": "O=C(CC(=O)C(F)(F)F)c1ccccc1[N+](=O)[O-]", "note": "[TCMDC-125884]", "% Inhibition": 22.33},
      {"smiles": "Cc1cc(N)nc2ccc(CNCCc3ccccc3Br)cc12", "note": "[TCMDC-138092]", "% Inhibition": 32.49},
      {"smiles": "O=C(Nc1cccc(F)c1)N(Cc1ccc(-c2ccc(CN3CCNCC3)cc2)cc1)C1CCN(Cc2ccccc2)CC1", "note": "[TCMDC-139654]", "% Inhibition": 96.89},
      {"smiles": "CCNc1cc(C(=O)N[C@@H](Cc2ccccc2)[C@H](O)CNC2(CC)CC2)cc(N2CCCCS2(=O)=O)c1", "note": "[TCMDC-135176]", "% Inhibition": 3.927},
      {"smiles": "O=C(NC1CCN(CCc2c[nH]c3ccc(F)cc23)CC1)c1ncc(-c2ccccc2)[nH]1", "note": "[TCMDC-131972]", "% Inhibition": 5.191},
      {"smiles": "CCCc1cc(=O)[nH]c(-n2nc(C)cc2NC(=O)C(CC)c2ccccc2)n1", "note": "(stereo not drawn) [TCMDC-124941]", "% Inhibition": 11.79},
      {"smiles": "C=CCN1C(=O)C(C(C)=O)=C(O)C1c1ccccc1", "note": "(stereo not drawn) [TCMDC-131675]", "% Inhibition": 0.4612},
      {"smiles": "COc1cc(CNCCCCCCNCc2cc(OC)c(OC)c3ccccc23)c2ccccc2c1OC", "note": "[TCMDC-137981]", "% Inhibition": 104.3},
      {"smiles": "COc1ccc2nccc([C@@H](O)CN3CCC(NCCOc4cccc(F)c4F)CC3)c2c1", "note": "[TCMDC-140644]", "% Inhibition": 24.45},
      {"smiles": "COc1ccc(NC(=O)c2ccc(-c3cccc(OCc4ccccc4)c3)cc2)cc1N1CCN(C)CC1", "note": "[TCMDC-138991]", "% Inhibition": -59.54},
      {"smiles": "Cc1c(F)cc(C(=O)NC2CC2)cc1-c1ccc2c(cnn2S(=O)(=O)c2ccc(F)c(F)c2)c1", "note": "[TCMDC-135239]", "% Inhibition": 15.38},
      {"smiles": "CCc1sc(N2CCN(C)CC2)nc1C(=O)Nc1ccc(F)cc1C(F)(F)F", "note": "[TCMDC-134298]", "% Inhibition": 16.91},
      {"smiles": "Cc1ccc(NC(=O)Nc2ccc(I)c(OCCN(C)C)c2)cc1Cl", "note": "[TCMDC-139122]", "% Inhibition": -20.44},
      {"smiles": "O=C(/C=C/c1ccc(Cl)c(Cl)c1)NCCCCCN1CCCN(C(=S)Nc2cccc(Cl)c2)CC1", "note": "[TCMDC-135894]", "% Inhibition": 9.594},
      {"smiles": "N#Cc1ccc(N(CCOC(=O)c2ccccc2)Cc2ccccc2C(F)(F)F)cc1C(F)(F)F", "note": "[TCMDC-135738]", "% Inhibition": -18.34},
      {"smiles": "CC(C)NCc1cccc(-c2cccc(-c3nc4ccc(F)cc4[nH]3)c2)c1", "note": "[TCMDC-132747]", "% Inhibition": -26.37},
      {"smiles": "Cl.Nc1nc(Nc2cccc(O)c2)nc2ccccc12", "note": "[TCMDC-124459]", "% Inhibition": 5.684},
      {"smiles": "CCOC(=O)c1ccc(NC(=O)NNC(=O)c2ccc(CCN3CCC(c4nc(COCC(F)(F)F)c(-c5ccc(F)cc5)o4)CC3)cc2)cc1", "note": "[TCMDC-131907]", "% Inhibition": 11.96},
      {"smiles": "CN1CCN(c2ccnc3ccc(NC(=O)Nc4cccc5c(Br)cccc45)cc23)CC1", "note": "[TCMDC-139347]", "% Inhibition": 3.223},
      {"smiles": "COc1cc2ccccc2c(CNCCCCCCNCc2c(OC)c(OC)cc3ccccc23)c1OC", "note": "[TCMDC-137795]", "% Inhibition": 103.3},
      {"smiles": "CN(C)c1ccc(CN2CCCCC(NC(=O)c3cc(-c4ccccc4F)cs3)C2)cc1", "note": "(stereo not drawn) [TCMDC-134471]", "% Inhibition": -62.25},
      {"smiles": "CN1CCN(Cc2cccc(-c3cc4nccc(Nc5ccc(Oc6ccccc6)cc5)c4cc3Cl)c2)CC1", "note": "[TCMDC-138460]", "% Inhibition": 0.7486},
      {"smiles": "Cc1cccc(C=NNc2cc(C)nc3ccc(F)cc23)n1", "note": "[TCMDC-142019]", "% Inhibition": -41.63},
      {"smiles": "CCn1c(C2CCN(CCC3CCN(C(=O)/C=C/c4ccc(Cl)c(Cl)c4)CC3)CC2)nc2ccccc21", "note": "[TCMDC-140221]", "% Inhibition": -5.757},
      {"smiles": "CN1CCC[C@@H](Oc2cc3c(cc2Br)CCN3C(=O)Nc2ccc(-c3ccncc3)c(Cl)c2)C1", "note": "[TCMDC-139237]", "% Inhibition": -19.19},
      {"smiles": "Cc1nc(N)nc(N)c1OCc1cccc2c1ccc1ccccc12", "note": "[TCMDC-131344]", "% Inhibition": 22.54},
      {"smiles": "COc1cc2nc(NCCc3ccccc3)nc(NCc3cc(C)no3)c2cc1OC", "note": "[TCMDC-135435]", "% Inhibition": 96.72},
      {"smiles": "CCc1cn2c3c(cc(C(=O)N[C@@H](Cc4ccccc4)[C@H](O)CNC(C)(C)CCCC(C)C)cc13)N(C)S(=O)(=O)C2", "note": "[TCMDC-135400]", "% Inhibition": 80.58},
      {"smiles": "CCN(CC)CCCNc1ncc2c(-c3ccc(NC(=O)Nc4cc(C(F)(F)F)ccc4F)cc3)nn(C)c2n1", "note": "[TCMDC-141583]", "% Inhibition": 96.86},
      {"smiles": "COc1ccc(C)c(Nc2ccnc(Nc3cccc(-c4nc5ccccc5[nH]4)c3)n2)c1", "note": "[TCMDC-138696]", "% Inhibition": 21},
      {"smiles": "CCNc1cc(C(=O)N[C@@H](Cc2ccccc2)[C@H](O)CNC(C)(C)CSCC(C)C)cc(N2CCCC2=O)c1", "note": "[TCMDC-134311]", "% Inhibition": 69.93},
      {"smiles": "Cc1csc2nc(-c3ccccn3)nc(Nc3ccc4ncsc4c3)c12", "note": "[TCMDC-138923]", "% Inhibition": 100.3},
      {"smiles": "CC(C)(C)c1cc(C(=O)N2CCN(c3ncnc4ccsc34)CC2)n(Cc2ccccc2)n1", "note": "[TCMDC-133771]", "% Inhibition": -19.67},
      {"smiles": "CCCCCCOc1ccc(C(=O)N[C@H]2CCN(CCCCCNC(=O)/C=C/c3ccc(Cl)c(Cl)c3)C2)cc1", "note": "[TCMDC-139564]", "% Inhibition": 40.4},
      {"smiles": "Cc1ccccc1Cc1cccc(/N=C(\\N)Nc2ccc(Cl)cc2)n1", "note": "[TCMDC-138942]", "% Inhibition": 89.67},
      {"smiles": "O=S(=O)(Nc1cc2c(cc1O)CCNCC2)c1ccc(-c2ccc(Cl)cc2)cc1", "note": "[TCMDC-141497]", "% Inhibition": -93.89},
      {"smiles": "O=C(Nc1ccccc1)Nc1cccc(-c2cccc(-c3nc4ccc(F)cc4[nH]3)c2)c1", "note": "[TCMDC-133154]", "% Inhibition": -14.02},
      {"smiles": "O=C(NCC1CCN(CCN2CCc3ccc4c(c3C2)OCO4)CC1)c1ccc(-c2ccc(C(F)(F)F)cc2)cc1", "note": "[TCMDC-138834]", "% Inhibition": -19.42},
      {"smiles": "Cc1cc(CNCCCCCNCc2cccc([N+](=O)[O-])c2)ccc1O", "note": "[TCMDC-140410]", "% Inhibition": 42.39},
      {"smiles": "Cc1noc(-c2ccccc2)c1NC(=O)N1CCN(CCCCCCNC(=O)/C=C/c2ccc(Cl)c(Cl)c2)CC1", "note": "[TCMDC-135892]", "% Inhibition": 75.05},
      {"smiles": "CC(C)c1ccc(CN2CCCCC(NC(=O)c3cc(-c4ccccc4Cl)cs3)C2)cc1", "note": "(stereo not drawn) [TCMDC-134464]", "% Inhibition": -27.61},
      {"smiles": "OC(CNC1CCCCC1)Cn1c2ccc(Br)cc2c2cc(Br)ccc21", "note": "(stereo not drawn) [TCMDC-124059]", "% Inhibition": 90.2},
      {"smiles": "CCCOc1ccc2ccccc2c1CNCCCCCCNCc1c(OCCC)ccc2ccccc12", "note": "[TCMDC-137966]", "% Inhibition": 143.6},
      {"smiles": "Cc1ncc([N+](=O)[O-])n1CCOC(=O)NC(NCC1COc2ccccc2O1)C(Cl)(Cl)Cl", "note": "(stereo not drawn) [TCMDC-125611]", "% Inhibition": 93.51},
      {"smiles": "Cc1ccccc1N1CCN(c2ncc(C(=O)NC3CC3)cc2Cl)CC1", "note": "[TCMDC-134602]", "% Inhibition": 6.226},
      {"smiles": "CC1(CCCCN2CCC(c3c[nH]c4cnccc34)CC2)C(=O)Nc2cccc(Cl)c21", "note": "(stereo not drawn) [TCMDC-141177]", "% Inhibition": 63.64},
      {"smiles": "Cc1nc2ccc3ccc(CNc4ccc(C#N)cc4)cc3c2c(=O)[nH]1", "note": "[TCMDC-137846]", "% Inhibition": -36.65},
      {"smiles": "Cc1[nH]c2ccc(O)cc2c1C1CCN(CC2CCN(C(=O)/C=C/c3ccc(Cl)c(Cl)c3)CC2)CC1", "note": "[TCMDC-140219]", "% Inhibition": 39.96}
    ]}
  ]
}
